Experimental data taken from the supplement of paper PMC12282887.
± gives the standard deviation of the averaged measurements.

System: E. coli BW25113 marRABp lux reporter
Experiment: promoter activity interaction Z-score (Lux/OD deviation from empty-vector control); higher = stronger promoter induction by the compound
Method: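 E. coli BW25113 (wild type or ΔmarA/ΔsoxS/Δrob) carrying pTU175 luxCDABE promoter reporters was grown in LB in 384-well plates at 37°C with each of 94 compounds at 4 two-fold concentrations, in biological duplicates. Luminescence and OD600 were read every 30 min for 12 h and integrated as AUC over 8 h (0-8 h WT, 1-9 h mutants). Lux AUC was divided by OD AUC; the interaction score is the residual of a Huber robust fit of each promoter against the empty-vector control, then Z-transformed per promoter.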

[1] = 1 µg/ml, genetic background: wild type
[2] = 1 µg/ml, genetic background: ΔmarA
[3] = 1 µg/ml, genetic background: Δrob
[4] = 1 µg/ml, genetic background: ΔsoxS

Q: For `CCC[C@@H]1C[C@@H](C(=O)N[C@@H]([C@H]2O[C@H](SC)[C@H](O)[C@@H](O)[C@H]2O)[C@H](C)Cl)N(C)C1` [Clindamycin], which “promoter activity interaction Z-score” value (0.26 µg/ml, genetic background: wild type) is on record?
A: 0.333 ± 0.029

Q: What about the “promoter activity interaction Z-score” value (0.26 µg/ml, genetic background: ΔmarA) of the same molecule?
A: 0.0595 ± 0.25

Q: And the “promoter activity interaction Z-score” value (0.26 µg/ml, genetic background: Δrob)?
A: 0.168 ± 0.043

Q: And the “promoter activity interaction Z-score” value (0.26 µg/ml, genetic background: ΔsoxS)?
A: 0.145 ± 0.068

Q: What about the “promoter activity interaction Z-score” value (0.52 µg/ml, genetic background: wild type) of the same molecule?
A: -0.369 ± 0.4

Q: What about the “promoter activity interaction Z-score” value (0.52 µg/ml, genetic background: ΔmarA) of the same molecule?
A: 0.0444 ± 0.093

Q: What about the “promoter activity interaction Z-score” value (0.52 µg/ml, genetic background: Δrob) of the same molecule?
A: 0.0402 ± 0.096

Q: And the “promoter activity interaction Z-score” value (0.52 µg/ml, genetic background: ΔsoxS)?
A: 0.279 ± 0.051

Q: What about the “promoter activity interaction Z-score” value [1] of the same molecule?
A: 0.363 ± 0.56

Q: And the “promoter activity interaction Z-score” value [2]?
A: -0.225 ± 0.051

Q: And the “promoter activity interaction Z-score” value [3]?
A: 0.279 ± 0.32

Q: And the “promoter activity interaction Z-score” value [4]?
A: 0.414 ± 0.023

Q: What about the “promoter activity interaction Z-score” value (2.1 µg/ml, genetic background: wild type) of the same molecule?
A: 0.13 ± 0.11

Q: And the “promoter activity interaction Z-score” value (2.1 µg/ml, genetic background: ΔmarA)?
A: -0.108 ± 0.33

Q: What about the “promoter activity interaction Z-score” value (2.1 µg/ml, genetic background: Δrob) of the same molecule?
A: 0.449 ± 0.032

Q: And the “promoter activity interaction Z-score” value (2.1 µg/ml, genetic background: ΔsoxS)?
A: 0.869 ± 0.17

Q: With `NC1CONC1=O` (stereo not drawn) [Cycloserine D] as the molecule, how does the “promoter activity interaction Z-score” value [1] read?
A: -0.0783 ± 0.12

Q: And the “promoter activity interaction Z-score” value [2]?
A: -0.137 ± 0.057

Q: What about the “promoter activity interaction Z-score” value [3] of the same molecule?
A: -0.172 ± 0.25

Q: And the “promoter activity interaction Z-score” value [4]?
A: -0.158 ± 0.078

Q: What about the “promoter activity interaction Z-score” value (1.9 µg/ml, genetic background: wild type) of the same molecule?
A: -0.121 ± 0.15

Q: And the “promoter activity interaction Z-score” value (1.9 µg/ml, genetic background: ΔmarA)?
A: 0.00534 ± 0.14

Q: And the “promoter activity interaction Z-score” value (1.9 µg/ml, genetic background: Δrob)?
A: -0.0886 ± 0.21

Q: What about the “promoter activity interaction Z-score” value (1.9 µg/ml, genetic background: ΔsoxS) of the same molecule?
A: 0.0634 ± 0.045

Q: And the “promoter activity interaction Z-score” value (3.8 µg/ml, genetic background: wild type)?
A: -0.109 ± 0.06

Q: And the “promoter activity interaction Z-score” value (3.8 µg/ml, genetic background: ΔmarA)?
A: -0.119 ± 0.032

Q: What about the “promoter activity interaction Z-score” value (3.8 µg/ml, genetic background: Δrob) of the same molecule?
A: -0.11 ± 0.062

Q: What about the “promoter activity interaction Z-score” value (3.8 µg/ml, genetic background: ΔsoxS) of the same molecule?
A: -0.153 ± 0.013

Q: And the “promoter activity interaction Z-score” value (7.7 µg/ml, genetic background: wild type)?
A: -0.273 ± 0.016

Q: What about the “promoter activity interaction Z-score” value (7.7 µg/ml, genetic background: ΔmarA) of the same molecule?
A: -0.299 ± 0.099

Q: And the “promoter activity interaction Z-score” value (7.7 µg/ml, genetic background: Δrob)?
A: 0.163 ± 0.27

Q: What about the “promoter activity interaction Z-score” value (7.7 µg/ml, genetic background: ΔsoxS) of the same molecule?
A: -0.0525 ± 0.2

Q: With `C[C@]12CC[C@@H]3c4ccc(O)cc4CC[C@H]3[C@@H]1CC[C@@H]2O` [Estradiol] as the molecule, how does the “promoter activity interaction Z-score” value (17 µg/ml, genetic background: wild type) read?
A: 0.0618 ± 0.2

Q: And the “promoter activity interaction Z-score” value (17 µg/ml, genetic background: ΔmarA)?
A: -0.313 ± 0.021

Q: What about the “promoter activity interaction Z-score” value (17 µg/ml, genetic background: Δrob) of the same molecule?
A: -0.258 ± 0.042

Q: What about the “promoter activity interaction Z-score” value (17 µg/ml, genetic background: ΔsoxS) of the same molecule?
A: -0.0159 ± 0.095

Q: What about the “promoter activity interaction Z-score” value (34 µg/ml, genetic background: wild type) of the same molecule?
A: -0.352 ± 0.0081

Q: What about the “promoter activity interaction Z-score” value (34 µg/ml, genetic background: ΔmarA) of the same molecule?
A: -0.312 ± 0.088

Q: And the “promoter activity interaction Z-score” value (34 µg/ml, genetic background: Δrob)?
A: -0.348 ± 0.044

Q: What about the “promoter activity interaction Z-score” value (34 µg/ml, genetic background: ΔsoxS) of the same molecule?
A: 0.0387 ± 0.037

Q: And the “promoter activity interaction Z-score” value (68.1 µg/ml, genetic background: wild type)?
A: -0.254 ± 0.14

Q: What about the “promoter activity interaction Z-score” value (68.1 µg/ml, genetic background: ΔmarA) of the same molecule?
A: -0.263 ± 0.18

Q: What about the “promoter activity interaction Z-score” value (68.1 µg/ml, genetic background: Δrob) of the same molecule?
A: -0.158 ± 0.23

Q: And the “promoter activity interaction Z-score” value (68.1 µg/ml, genetic background: ΔsoxS)?
A: -0.162 ± 0.022

Q: And the “promoter activity interaction Z-score” value (136.2 µg/ml, genetic background: wild type)?
A: -0.478 ± 0.16

Q: What about the “promoter activity interaction Z-score” value (136.2 µg/ml, genetic background: ΔmarA) of the same molecule?
A: -0.488 ± 0.082

Q: What about the “promoter activity interaction Z-score” value (136.2 µg/ml, genetic background: Δrob) of the same molecule?
A: -0.392 ± 0.36

Q: What about the “promoter activity interaction Z-score” value (136.2 µg/ml, genetic background: ΔsoxS) of the same molecule?
A: 0.155 ± 0.22
